The target of the experiment is Peptidyl-prolyl cis-trans isomerase NIMA-interacting 1 (Homo sapiens) (UniProt Q13526). Briefly: qHTS Assay to Find Inhibitors of Pin1: Hit Validation using Tamra Binding. Particulars: Pin1 Tamra-peptide displacement, fluorescence polarization, 10 min. The source says:
The unique chemical properties of Pro allow for the adoption of two completely distinct amide bond conformations (cis and trans). Peptidyl-prolyl cis/trans isomerases (PPIases) are evolutionary conserved enzymes that catalyze cis/trans isomerization of peptidyl-prolyl peptide bonds. Distinct from all other PPIases such as cyclophilins and FK506-binding proteins (FKBPs), Pin1 binds a subset of phos.Ser/Thr-Pro-containing proteins using its protein-targeting WW domain and isomerizes only specific phos.Ser/Thr-Pro bonds, which cannot be effectively catalyzed by other known PPIases. […] The goal of this screen is to find small-molecule inhibitors of Pin1 using a fluorescence polarization competition assay.In the primary screen, a HiFluor-488-labeled peptide binds to the active site of Pin1 and can be displaced by compounds. […] To validate the hits using a different read-out, this Tamra binding assays was used against all the hits identified from the primary screen. […]
Briefly, 2 uL of Pin1 (all columns but column 3, which just receives buffer and serves as negative control) are dispensed into Greiner black solid bottom 1536-well assay plates. […] Finally, plates are transferred to a ViewLux high-throughput CCD imager (PerkinElmer), wherein end-point measurements of fluorescence polarization are acquired. […]

Structures are written as SMILES. Records with an inconclusive call do not appear. Calls of active or inactive are those of the source. Calls come from the whole dose curve; as a rule, active = well fitted inhibition curve with a large enough effect; inconclusive = small, poorly fitted or top-dose-only effect; inactive = no such curve, though single readings can be large or run the other way.

Chain of Peptidyl-prolyl cis-trans isomerase NIMA-interacting 1 (Homo sapiens) (Q13526 whole entry, looked up, the tested form may be a part): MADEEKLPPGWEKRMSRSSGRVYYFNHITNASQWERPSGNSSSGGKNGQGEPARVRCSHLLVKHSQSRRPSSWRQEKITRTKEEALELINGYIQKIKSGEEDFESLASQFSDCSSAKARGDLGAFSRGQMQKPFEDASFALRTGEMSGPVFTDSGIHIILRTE

With `Cc1cc2c(C(C)C)c(O)c(O)c(C=O)c2c(O)c1-c1c(C)cc2c(C(C)C)c(O)c(O)c(C=O)c2c1O`, the Potency was 1690 nM (active).

The values are drawn from PubChem BioAssay AID624312 (National Center for Advancing Translational Sciences (NCATS), 2012).
